# Inconclusive results are not listed. Calls of active or inactive are those of the source. Unless noted, calls come from the whole dose curve; as a rule, active = well fitted curve in either direction with a large enough effect (not every such curve was filed as active); inconclusive = small, poorly fitted or top-dose-only effect, or another doubt; inactive = flat fitted curve, though single readings scatter.
# Assays:
# [1] = target: Lysosomal acid glucosylceramidase (Homo sapiens) (UniProt P04062); assay: Glucocerebrosidase-p2 (AID 348; in the data active = potency below about 10 µM; note: potency is the fitted concentration of half-maximal effect); details: purified GBA, blue fluorogenic substrate, 40 min
# Sequence of Lysosomal acid glucosylceramidase (Homo sapiens) (P04062 whole entry, looked up): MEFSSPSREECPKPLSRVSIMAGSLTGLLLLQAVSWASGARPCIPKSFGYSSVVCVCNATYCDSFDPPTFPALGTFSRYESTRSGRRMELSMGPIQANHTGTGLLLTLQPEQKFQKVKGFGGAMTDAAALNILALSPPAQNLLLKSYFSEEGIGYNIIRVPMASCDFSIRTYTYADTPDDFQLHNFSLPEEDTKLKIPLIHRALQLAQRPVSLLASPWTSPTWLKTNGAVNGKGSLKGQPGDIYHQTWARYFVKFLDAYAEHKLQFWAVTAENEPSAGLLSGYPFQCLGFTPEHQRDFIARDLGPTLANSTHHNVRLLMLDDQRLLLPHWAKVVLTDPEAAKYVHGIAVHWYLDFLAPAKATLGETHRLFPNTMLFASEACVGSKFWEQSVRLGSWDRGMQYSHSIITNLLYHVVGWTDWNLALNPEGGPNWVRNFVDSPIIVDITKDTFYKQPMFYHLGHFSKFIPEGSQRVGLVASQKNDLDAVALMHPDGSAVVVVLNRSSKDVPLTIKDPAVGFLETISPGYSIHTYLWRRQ
# Method in brief: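 Compounds titrated from 0.6 nM upwards against 0.2 nM enzyme in pH 5.9 citric acid/KH2PO4, taurocholate, tween-20; blue fluorogenic substrate 80 uM, 40 min room temperature, stopped and read Ex 365/Em 440 for AC50.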
# [2] = AP1 Signaling Pathway (AID 357); details: ME-180 AP-1-bla reporter, EGF-induced, beta-lactamase ratio, 5 h; at 7.69 µM (top of the series) unless noted;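 note: ME-180 reporter cells stimulated with EGF at its EC50 level; % is set by controls: 0 for no effect and ±100 for the full control effect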
# Method in brief: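 Modulation of EGF-driven AP-1 transcription was assessed with a beta-lactamase reporter in ME-180 cells. Compound and EC50 EGF were co-incubated 5 hours at 37 °C before 2.5-hour CCF4 loading at room temperature and dual-emission reading.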
# [3] = target: Cytochrome P450 1A2 (Homo sapiens) (UniProt P05177); assay: p450-cyp1a2 (AID 410; calls by dose curve; note: potency is the fitted concentration of half-maximal effect;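 for activity change, negative = inhibition: -100% = full effect of reference inhibitor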); details: recombinant CYP1A2, luciferin-ME demethylation, luminescence; series mostly up to 57 µM
# Sequence of Cytochrome P450 1A2 (Homo sapiens) (P05177 whole entry, looked up): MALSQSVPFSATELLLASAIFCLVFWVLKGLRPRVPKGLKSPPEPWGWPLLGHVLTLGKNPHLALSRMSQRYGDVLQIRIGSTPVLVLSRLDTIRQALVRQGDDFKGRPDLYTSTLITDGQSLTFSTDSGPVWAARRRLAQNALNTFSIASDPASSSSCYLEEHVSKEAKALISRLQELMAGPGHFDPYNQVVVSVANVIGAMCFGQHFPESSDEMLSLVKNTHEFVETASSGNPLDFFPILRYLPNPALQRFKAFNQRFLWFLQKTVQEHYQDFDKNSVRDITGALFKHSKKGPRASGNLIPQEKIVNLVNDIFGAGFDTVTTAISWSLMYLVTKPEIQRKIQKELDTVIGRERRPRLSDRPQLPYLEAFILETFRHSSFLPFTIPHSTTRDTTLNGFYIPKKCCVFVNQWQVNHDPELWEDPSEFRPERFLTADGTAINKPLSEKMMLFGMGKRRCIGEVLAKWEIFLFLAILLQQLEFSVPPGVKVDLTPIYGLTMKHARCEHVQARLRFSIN
# Method in brief: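 Human CYP1A2 (20nM) demethylated Luciferin-ME at its Km (100uM) in 100mM KPO4. After 10 min compound preincubation, NADPH regeneration ran the reaction 60 min at room temperature. Luciferin was read by luminescence, normalized to 57 uM furafylline.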
# [4] = NFAT Signaling Pathway (AID 444); details: Jurkat NFAT-bla M1, carbachol, beta-lactamase ratio, 5 h; at 7.69 µM (top of the series) unless noted;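 note: carbachol stimulus at about its EC50 of 1 µM final; % is set by controls: 0 for no effect and ±100 for the full control effect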
# Method in brief: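 Read-out: CCF4 FRET ratio (460 nm/530 nm) after 1 h RT dye loading, used for %activity and AC50 from titration series. Cells: Jurkat NFAT-β-lactamase/M1 line, treated with compound plus 1 uM carbachol for 5 h, 37 °C.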
# [5] = target: Glucocorticoid receptor (Homo sapiens) (UniProt P04150); assay: GR-EFC Redistribution (AID 451; calls by dose curve; note: potency is the fitted concentration of half-maximal effect); details: CHO-K1 GR-EFC translocation, beta-gal luminescence, 2 h
# Sequence of Glucocorticoid receptor (Homo sapiens) (P04150 whole entry, looked up, the tested form may be a part): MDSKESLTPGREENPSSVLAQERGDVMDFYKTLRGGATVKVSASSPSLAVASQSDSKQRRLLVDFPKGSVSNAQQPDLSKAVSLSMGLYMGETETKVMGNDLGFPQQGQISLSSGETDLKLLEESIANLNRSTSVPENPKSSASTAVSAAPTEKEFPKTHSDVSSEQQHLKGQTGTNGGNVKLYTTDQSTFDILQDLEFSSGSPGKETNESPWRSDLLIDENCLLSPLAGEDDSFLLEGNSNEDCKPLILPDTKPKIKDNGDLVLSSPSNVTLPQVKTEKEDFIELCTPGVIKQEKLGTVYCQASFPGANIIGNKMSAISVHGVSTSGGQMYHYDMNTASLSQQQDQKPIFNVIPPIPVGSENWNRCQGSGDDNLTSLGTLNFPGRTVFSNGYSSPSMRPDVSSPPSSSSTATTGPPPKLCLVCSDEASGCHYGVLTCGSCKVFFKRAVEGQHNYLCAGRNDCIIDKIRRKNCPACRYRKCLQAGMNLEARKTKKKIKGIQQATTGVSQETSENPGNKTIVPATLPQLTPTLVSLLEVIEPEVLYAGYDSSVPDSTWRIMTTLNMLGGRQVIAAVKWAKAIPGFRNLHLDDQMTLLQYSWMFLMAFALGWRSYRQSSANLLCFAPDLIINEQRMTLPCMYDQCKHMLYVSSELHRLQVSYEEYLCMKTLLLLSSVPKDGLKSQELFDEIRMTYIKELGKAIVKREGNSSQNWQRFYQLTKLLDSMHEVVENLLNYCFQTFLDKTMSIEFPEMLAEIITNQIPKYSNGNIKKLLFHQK
# Method in brief: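 Translocation of GR-ED fusion to nuclear EA restores b-gal, read by luminescence after 1 h room-temperature detection. Engineered CHO-K1 biosensor cells, 1,000/well, exposed 2 h at 37 C to titrations up to 46 uM final.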
# [6] = target: Mitogen-activated protein kinase 10 (Mus musculus) (UniProt Q61831); assay: JNK3 AlphaScreen Assay (AID 530); details: JNK3 lysate, c-Jun phosphorylation; series mostly up to 57.1 µM;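 note: kinase came from lysate of stimulated human HepG2 cells; signal reports phosphorylation of biotinylated GST-cJun 1-79 at Ser73 with 10 µM ATP; % is set by controls: 0 for no effect and ±100 for the full control effect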
# Method in brief: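 Room-temperature AlphaScreen kinase assay; pre-activated HepG2 lysate as JNK3 source, biotin-GST-cJun(1-79) substrate, 10 uM ATP, compound 15 min preincubation.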
# [7] = target: 3',5'-cyclic-AMP phosphodiesterase 4B (Homo sapiens) (UniProt Q07343); assay: qHTS Assay for Inhibitors of PDE-IV (AID 607; active = well fitted activation curve with a large enough effect in the main read-out, with a control signal flat, not every such curve was filed as active; note: % of control where 0% means no effect); details: HEK293 ACTOne CNG channel cells, membrane potential fluorescence; series mostly up to 22.9 µM
# Sequence of 3',5'-cyclic-AMP phosphodiesterase 4B (Homo sapiens) (Q07343 whole entry, looked up): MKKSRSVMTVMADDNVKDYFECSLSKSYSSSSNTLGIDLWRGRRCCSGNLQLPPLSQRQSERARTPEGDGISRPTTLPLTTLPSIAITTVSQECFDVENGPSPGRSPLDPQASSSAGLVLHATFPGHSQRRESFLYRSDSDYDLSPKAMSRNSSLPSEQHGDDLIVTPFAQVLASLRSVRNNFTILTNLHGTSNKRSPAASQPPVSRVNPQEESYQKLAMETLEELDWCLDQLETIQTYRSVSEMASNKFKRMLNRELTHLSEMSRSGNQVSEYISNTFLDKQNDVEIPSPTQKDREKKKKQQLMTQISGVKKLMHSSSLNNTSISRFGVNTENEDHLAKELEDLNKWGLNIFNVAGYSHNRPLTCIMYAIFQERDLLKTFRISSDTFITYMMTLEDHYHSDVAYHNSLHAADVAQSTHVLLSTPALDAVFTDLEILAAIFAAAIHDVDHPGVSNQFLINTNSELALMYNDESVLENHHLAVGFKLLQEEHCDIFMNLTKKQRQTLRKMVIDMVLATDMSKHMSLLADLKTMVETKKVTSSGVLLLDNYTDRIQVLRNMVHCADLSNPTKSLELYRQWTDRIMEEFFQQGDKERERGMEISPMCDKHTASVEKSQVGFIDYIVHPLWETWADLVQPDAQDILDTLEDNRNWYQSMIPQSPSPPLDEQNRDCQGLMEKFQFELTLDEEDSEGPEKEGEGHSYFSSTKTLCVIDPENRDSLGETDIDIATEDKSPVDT
# Method in brief: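 Live HEK293 cells with a modified cyclic nucleotide-gated (CNG) channel report intracellular cAMP via membrane-potential dye fluorescence (ex 535/em 590 nm). Endogenous PDE-IV was targeted. Compounds were tested at up to 22.9 uM final; RO 20-1724 100 uM served as control.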
# [8] = target: Cytochrome P450 3A4 (Homo sapiens) (UniProt P08684); assay: qHTS Assay for Activators of Cytochrome P450 3A4 (AID 885; active = well fitted curve in the direction sought with a large enough effect; an effect the other way counts as inactive or inconclusive; note: nearly all actives have a fitted effect of over 65% in size); details: recombinant CYP3A4, Luciferin-PPXE luminescence, 60 min; series mostly up to 57.1 µM
# Sequence of Cytochrome P450 3A4 (Homo sapiens) (P08684 whole entry, looked up): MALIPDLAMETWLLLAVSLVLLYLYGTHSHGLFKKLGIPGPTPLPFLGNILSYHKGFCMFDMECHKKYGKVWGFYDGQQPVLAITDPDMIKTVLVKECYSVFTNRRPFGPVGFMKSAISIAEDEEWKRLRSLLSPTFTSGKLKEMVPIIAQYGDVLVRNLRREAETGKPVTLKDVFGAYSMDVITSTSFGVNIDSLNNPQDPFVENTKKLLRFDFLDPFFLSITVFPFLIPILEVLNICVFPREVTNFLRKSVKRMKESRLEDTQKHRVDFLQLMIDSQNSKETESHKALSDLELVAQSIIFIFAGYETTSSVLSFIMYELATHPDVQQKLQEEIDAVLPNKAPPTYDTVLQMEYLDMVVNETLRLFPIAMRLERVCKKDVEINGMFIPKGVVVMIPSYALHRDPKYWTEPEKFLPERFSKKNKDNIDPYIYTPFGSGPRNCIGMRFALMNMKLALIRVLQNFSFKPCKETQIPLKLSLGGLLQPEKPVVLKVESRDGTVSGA
# Method in brief: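 Quantitative HTS format: compounds preincubated with 20nM human CYP3A4 and Luciferin-PPXE substrate at KM, reaction started by NADPH regeneration, stopped after 60 min, luciferase luminescence read 20 min later.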
# [9] = Confirmation and Secondary Assay for Modulators of Hemoglobin Beta Chain Splicing at IVS2 654 locus (AID 910; active = well fitted curve in the direction sought with a large enough effect; an effect the other way counts as inactive or inconclusive;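 note: HeLa cells stably carrying EGFP split by mutant beta-globin IVS2-654 intron; per-well total GFP intensity by laser scanning cytometry after 2-day treatment; % of control where 0% means no effect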); details: HeLa EGFP-654 splicing reporter, GFP fluorescence, 48 h; series mostly up to 38.3 µM
# Method in brief: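 Readout: per-well total peak green fluorescence (488 nm ex, 500–520 nm em) from objects 5–250 µm, reflecting correct splicing of an EGFP-654 reporter. Compounds were applied for 2 days at 37 °C to overnight-plated HeLa EGFP-654 cells; controls were DMSO and 500 nM IVS2-654 PNA.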
# [10] = qHTS Assay for Lipid Storage Modulators (AID 1519; calls by dose curve); details: Drosophila S3 cells, BODIPY lipid droplet/cell ratio, laser cytometry, cells loaded with oleic acid; for activity change, negative = inhibition: at 57.5 µM (top of the series)
# Method in brief: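 Cells seeded at 5,000 per well were treated with compounds over a concentration series and loaded with oleic acid (400 uM, as added). Lipid droplet fluorescence (488 nm excitation, 500-530 nm channel) was read by laser-scanning cytometry and normalized to 20 uM Triacsin C.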
# [11] = target: Ubiquitin carboxyl-terminal hydrolase 1 (Homo sapiens) (UniProt O94782); assay: Inhibitors of USP1/UAF1: Pilot qHTS (AID 504865; active = well fitted curve in the direction sought with a large enough effect; an effect the other way counts as inactive or inconclusive; note: nearly all actives have a fitted effect of over 35% in size; note: potency is the fitted concentration of half-maximal effect); details: purified USP1/UAF1, Ub-rhodamine cleavage fluorescence; series mostly up to 54.9 µM
# Sequence of Ubiquitin carboxyl-terminal hydrolase 1 (Homo sapiens) (O94782 whole entry, looked up): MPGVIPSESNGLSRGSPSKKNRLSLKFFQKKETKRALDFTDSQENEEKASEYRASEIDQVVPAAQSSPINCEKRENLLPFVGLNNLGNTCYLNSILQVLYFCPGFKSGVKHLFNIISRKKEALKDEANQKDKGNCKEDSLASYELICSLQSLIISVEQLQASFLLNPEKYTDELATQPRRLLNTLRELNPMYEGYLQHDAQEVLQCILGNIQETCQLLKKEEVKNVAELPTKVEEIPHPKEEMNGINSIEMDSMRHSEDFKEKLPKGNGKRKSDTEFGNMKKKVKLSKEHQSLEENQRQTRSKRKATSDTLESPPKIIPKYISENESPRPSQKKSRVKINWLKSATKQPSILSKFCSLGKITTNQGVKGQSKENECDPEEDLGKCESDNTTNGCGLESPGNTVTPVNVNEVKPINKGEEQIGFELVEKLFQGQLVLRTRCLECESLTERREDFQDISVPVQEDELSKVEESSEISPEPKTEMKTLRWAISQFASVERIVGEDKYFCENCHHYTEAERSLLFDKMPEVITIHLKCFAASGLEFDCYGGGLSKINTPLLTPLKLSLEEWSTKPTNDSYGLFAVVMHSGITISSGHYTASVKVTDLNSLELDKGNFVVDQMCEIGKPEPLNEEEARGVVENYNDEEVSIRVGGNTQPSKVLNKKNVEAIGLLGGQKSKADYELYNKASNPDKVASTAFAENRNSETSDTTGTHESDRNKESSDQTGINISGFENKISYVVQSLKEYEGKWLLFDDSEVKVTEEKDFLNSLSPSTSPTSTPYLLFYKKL
# Method in brief: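 USP1/UAF1 complex (1nM) preincubated with compound 15 min at room temperature, then Ub-Rho substrate (150nM final) added. Fluorescence read kinetically at 480/540 nm, 6 reads every 60 seconds. Buffer: 50mM HEPES pH 7.8, 0.5mM EDTA, 0.1 mg/ml BSA, 1mM TCEP, 0.01% Tween-20.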
# [12] = Stat Signaling Pathway (AID 446); details: ME-180 SIE beta-lactamase reporter, IL-6 stimulated, 5 h; at 7.69 µM (top of the series) unless noted;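 note: ME-180 cervical cancer cells given 40 pM IL-6 alongside compound; SIE-controlled beta-lactamase reporter measured as 460/530 nm FRET emission ratio; % is set by controls: 0 for no effect and ±100 for the full control effect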
# Method in brief: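 IL-6/STAT signaling read in ME-180 cells via an SIE beta-lactamase reporter. Stimulus was 40 pM IL-6 (its AC50) for 5 hrs, so both activation and inhibition register.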
# [13] = target: Glucocorticoid receptor (Homo sapiens) (UniProt P04150); assay: GR-GFP Redistribution (AID 450;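 active = compounds whose dose series gives a full or clear partial fitted curve of increased nuclear translocation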; note: potency is the fitted concentration of half-maximal effect); details: U2OS GR-GFP nuclear translocation, laser cytometry, 2 h
# [14] = Confirmation and Secondary Assay for Modulators of Hemoglobin Beta Chain Splicing at IVS2 705 locus (AID 930; active = well fitted curve in the direction sought with a large enough effect; an effect the other way counts as inactive or inconclusive;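 note: HeLa cells stably expressing the EGFP-705 splicing reporter; GFP fluorescence per well restored by corrected splicing of the IVS2-705 intron in EGFP; % of control where 0% means no effect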); details: HeLa EGFP-705 splicing reporter, GFP fluorescence, 48 h; series mostly up to 38.3 µM
# Method in brief: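 Splice-correction reporter: EGFP cDNA split by beta-globin intron 2 bearing the 705 mutation, stably in HeLa. Compound incubation 2 days, 37C; fluorescent objects 5-250 µm summed per well.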
# [15] = target: Cytochrome P450 3A4 (Homo sapiens) (UniProt P08684); assay: qHTS Assay for Inhibitors and Substrates of Cytochrome P450 3A4 (AID 884; active = well fitted curve in the direction sought with a large enough effect; an effect the other way counts as inactive or inconclusive; note: nearly all actives have a fitted effect of over 50% in size; note: potency is the fitted concentration of half-maximal effect); details: recombinant CYP3A4, Luciferin-PPXE luminescence; series mostly up to 57.1 µM
# Method in brief: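 20 nM human CYP3A4 with 25 uM Luciferin-PPXE (at KM) in 200 mM KPO4, preincubated 10 min with compound; NADPH regeneration started a 60 min RT reaction. Luciferin detected by luminescence, normalized to 57 uM ketoconazole as full inhibition.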
# [16] = target: Cytochrome P450 2C19 (Homo sapiens) (UniProt P33261); assay: qHTS Assay for Inhibitors and Substrates of Cytochrome P450 2C19 (AID 899; active = well fitted curve in the direction sought with a large enough effect; an effect the other way counts as inactive or inconclusive; note: potency is the fitted concentration of half-maximal effect; nearly all actives have a fitted effect of over 60% in size); details: recombinant CYP2C19, luciferin-H EGE luminescence; series mostly up to 57.1 µM
# Sequence of Cytochrome P450 2C19 (Homo sapiens) (P33261 whole entry, looked up): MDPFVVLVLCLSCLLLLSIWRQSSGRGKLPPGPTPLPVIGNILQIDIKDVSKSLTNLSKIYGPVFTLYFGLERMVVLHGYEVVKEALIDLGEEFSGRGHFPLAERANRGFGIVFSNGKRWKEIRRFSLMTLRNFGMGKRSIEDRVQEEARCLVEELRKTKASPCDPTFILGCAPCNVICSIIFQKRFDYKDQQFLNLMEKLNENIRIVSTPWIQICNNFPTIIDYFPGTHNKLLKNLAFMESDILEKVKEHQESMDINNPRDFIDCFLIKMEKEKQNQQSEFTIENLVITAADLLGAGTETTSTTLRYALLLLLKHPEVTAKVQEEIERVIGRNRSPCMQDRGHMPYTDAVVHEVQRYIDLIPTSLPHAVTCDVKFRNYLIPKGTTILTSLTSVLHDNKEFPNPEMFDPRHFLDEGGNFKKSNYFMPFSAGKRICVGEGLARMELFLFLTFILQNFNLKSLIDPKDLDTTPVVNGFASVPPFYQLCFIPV
# Method in brief: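 Luminescence readout of luciferin formed from 10uM Luciferin-H EGE (KM level) by 5 nM CYP2C19 in 50mM KPO4. 60 min NADPH-driven reaction at 37C after 10 min compound preincubation; data scaled to 57uM ketoconazole inhibition.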
# [17] = qHTS Assay for Identification of Small Molecule Agonists for Hypoxia Response Element Signaling Pathway (AID 914; active = well fitted activation curve with a large enough effect in the signal ratio, with a control signal flat, not every such curve was filed as active; the % refers to the signal ratio; note: % of control where 0% means no effect); details: ME-180 (cervical carcinoma) HRE-bla reporter, beta-lactamase ratio, CoCl2, 17 h; activation: stronger effect = higher value
# Method in brief: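 Cells were plated overnight, pin-dosed with compound in a titration series, co-stimulated with EC50 CoCl2 and incubated 17 hours at 37 degrees Celsius. CCF4 substrate was then loaded, and AC50 values came from the 460nm/530nm ratio.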
# [18] = target: Cytochrome P450 2D6 (Homo sapiens) (UniProt P10635); assay: qHTS Assay for Inhibitors and Substrates of Cytochrome P450 2D6 (AID 891; active = well fitted curve in the direction sought with a large enough effect; an effect the other way counts as inactive or inconclusive; note: potency is the fitted concentration of half-maximal effect; nearly all actives have a fitted effect of over 60% in size); details: recombinant CYP2D6, luciferin-ME EGE luminescence; series mostly up to 57.1 µM
# Sequence of Cytochrome P450 2D6 (Homo sapiens) (P10635 whole entry, looked up): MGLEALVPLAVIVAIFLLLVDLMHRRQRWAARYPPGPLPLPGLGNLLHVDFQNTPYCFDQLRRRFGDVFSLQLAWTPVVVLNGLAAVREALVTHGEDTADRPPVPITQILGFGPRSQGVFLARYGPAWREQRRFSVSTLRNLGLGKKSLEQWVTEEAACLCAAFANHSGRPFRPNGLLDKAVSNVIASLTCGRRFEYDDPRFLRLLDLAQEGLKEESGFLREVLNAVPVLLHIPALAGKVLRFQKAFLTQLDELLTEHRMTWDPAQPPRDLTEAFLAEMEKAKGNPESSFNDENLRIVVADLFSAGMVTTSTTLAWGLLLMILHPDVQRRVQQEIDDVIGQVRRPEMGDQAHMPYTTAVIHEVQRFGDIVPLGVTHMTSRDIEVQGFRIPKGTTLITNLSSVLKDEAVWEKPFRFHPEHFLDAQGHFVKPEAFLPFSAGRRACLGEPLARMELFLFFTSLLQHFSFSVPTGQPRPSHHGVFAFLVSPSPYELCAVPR
# Method in brief: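 Human CYP2D6 (5 nM) with 30 uM Luciferin-ME EGE (at Km) in 100 mM KPO4, compound preincubated 10 min, then NADPH regeneration system for 60 min at room temperature. Luciferin read by luminescence; normalized to 1.43 uM quinidine.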
# [19] = measured here: cell count channel max response
# [20] = measured here: lipid channel max response
SMILES,Potency [1],"activity change, negative = inhibition [2]",Potency [3],"activity change, negative = inhibition [4]",Potency [5],Potency [6],Potency [7],Potency [8],Potency [9],"activity change, negative = inhibition [10]","max response [10, 19] [%]","max response [10, 20] [%]",Potency [11],"activity, negative = inhibition [12]",Potency [13],outcome [14],Potency [15],Potency [16],activation [17],Potency [18]
N#Cc1ccccc1-c1cncnc1NCc1cccnc1,> 11.4 µM (inactive),-25.2% (inactive),0.0631 µM (active),5.72% (inactive),> 46 µM (inactive),inactive,inactive,inactive,inactive,4.31% (inactive),7.61,12.5,inactive,,,,,,,
CN(C)C(=O)c1ccc(-c2ccc3ncnc(NCc4cccnc4)c3c2)cc1,> 11.4 µM (inactive),-3.5% (inactive),,14% (inactive),> 46 µM (inactive),inactive,inactive,,inactive,8.52% (inactive),9.7,16.7,inactive,-1.99% (inactive),> 46 µM (inactive),inactive,,,,
N#Cc1ccc(CN2CCC3(CC2)CCN(S(=O)(=O)c2ccccc2)CC3)cc1,> 11.4 µM (inactive),-18.1% (inactive),inactive,,> 46 µM (inactive),inactive,inactive,inactive,,-0.545% (inactive),11.7,10.8,,1.33% (inactive),,,,,,
c1ccc2c(Nc3ccncc3)nc(-c3ccc4c(c3)OCO4)nc2c1,2.47 µM (active),4.72% (inactive),1.26 µM (active),,> 46 µM (inactive),inactive,,inactive,inactive,-19.5% (inactive),5.68,-11.9,39.8 µM (active),-10.5% (inactive),> 46 µM (inactive),inactive,0.501 µM (active),3.98 µM (active),-1.29% (inactive),
COc1ccc(NC(=O)N2CCCC3(CCN(C(=O)c4cc(C(F)(F)F)cc(C(F)(F)F)c4)CC3)C2)cc1,> 11.4 µM (inactive),-9.5% (inactive),inactive,12.1% (inactive),> 46 µM (inactive),inactive,inactive,inactive,,6.29% (inactive),9.63,18.5,,-15.1% (inactive),,,,,,
c1ccc(C(c2ccccc2)N2CC3(CCNCC3)C2)cc1,> 11.4 µM (inactive),14% (inactive),15.8 µM (active),,> 46 µM (inactive),inactive,inactive,,,0.527% (inactive),-0.423,0.5,,,,,inactive,,,2.51 µM (active)
